Target: TRIM23
Assay: pooled miR-30 sensor sort-seq; sequence = guide strand
Settings: shRNA

Sequence	sensor-assay potency score (higher = more potent)
TACTGAATGCTTGTGACCCTGG	0.0097
TCAGCTAGAGGAACTCGCCTGT	0.453
TACAACAAACACAACAGCTTGA	0.537
TAGTAGTTTTTCCAGCACCATC	-1.64
TTTTGGTCCAATGTGAACTCGA	0.0711
TTGTAGAATGAGTAACTTGAGA	-0.898
TAGAGGAACTCGCCTGTGCTTT	-1.17
TTTTCCGTTAACAACTTTGCAA	-0.567
TATCTAAAATTGATGCTCGGAT	-0.778
ATCAACAACACTTAGAGCCATT	-1.25
AACTCTACAATCATCCTGCTGC	0.546
AACTTCTGTAAACTGCTGCTGC	0.168
TTCTTCTGCAGCTCCATACTGA	-0.628
TTAATTTGTGTTTTCCACCTAC	0.335
TACATGTTCTGTGTGAGCCATT	-1.01
TAATCTGAGATTTCCTCTGTGA	0.349
TTTAACTTAAACAAGATAGTAG	0.417
TTTGTTAGCAAAAATCAGGAGC	-0.0645

Reference: the OligoGym collection
